The whole screen tested about 48,000 compounds, of which about 13,000 (27%) showed an effect of 50% or more. The list shows a part of the results.
Each compound was assayed on Wolbachia pipientis (assay: Anti-Wolbachia Cell-Based Screen). Details: 5 µM.
Format: functional
Set-up: scale not given: in the data most compounds retested in dose-response had high values

Row | SMILES | Percent Effect
1 | Cc1cnn(CC2CN(c3ccc(C#N)cn3)CCO2)c1 (stereo not given) | 117.6%
2 | CCOCC(=O)N1CCC(Cc2nnc(SC)n2C)CC1 | 5.722%
3 | CN(CC(=O)N(C)C1CCCCC1)Cc1nc2c(cnn2C)c(=O)[nH]1 | 2.622%
4 | O=C(c1ccno1)N1CC(c2nc(-c3ccco3)no2)C1 | 0.6255%
5 | CCC[C@@H]1CN(Cc2cnc(-c3cccs3)nc2)C[C@H]1C(=O)O | -4.575%
6 | Cc1ccsc1CN(Cc1ncccc1C(=O)O)C1CC1 | -1.02%
7 | Cc1nc(N(C)C)nc(-c2cccc(-c3ccn(CCCO)n3)c2)c1C | 91.5%
8 | Cc1cn2nc(N3CCCC3Cn3nc(C)nc3C)sc2n1 (stereo not given) | 128.5%
9 | CC(=O)N1CCOC(c2ccnc(N(C)C)n2)C1 (stereo not given) | 93.18%
10 | COCCN1CCN(C(=O)C2CC=CC2)Cc2cccnc21 | -8.576%
11 | Cc1c[nH]nc1C1CCCN1Cc1ccncc1 (stereo not given) | 100.6%
12 | CCS(=O)(=O)N1CC[C@H]2[C@H]1CC(=O)N2Cc1csc(C)n1 | 96.63%
13 | CCC(CC)(CNC(=O)OC(C)(C)C)NC(=O)C1CCCO1 (stereo not given) | -2.751%
14 | CCC(C)(NCC(=O)N(c1ccccc1)C(C)C)c1nc(C)cs1 (stereo not given) | -6.604%
15 | CC1CCN(C(=O)CSc2nc3c(cnn3CCO)c(=O)[nH]2)CC1 | 123.1%
16 | COc1ccc(S(=O)(=O)N2CCC[C@@H]3CN(C(=O)C4CC4)C[C@@H]32)cc1F | 83.03%
17 | c1csc(N2CCCN(Cc3nc(C4CC4)no3)CC2)n1 | -5.415%
18 | O=C(c1cccnc1-n1cncn1)N1CCc2ccccc2C1 | 12.03%
19 | Cc1ccc(C(O)CNCc2c(C(C)C)nn(C)c2N(C)C)cc1 (stereo not given) | 2.504%
20 | CC1(c2nccs2)CCN(C(=O)CC2CCOCC2)CC1 | 133.3%
21 | CCN(CCNC(=O)c1ccccc1Br)C1CC1 | -1.027%
22 | COCCN1C(=O)CCC12CCCN(Cc1nccs1)CC2.O=C(O)C(F)(F)F (stereo not given) | 12.79%
23 | CCC(CNC(=O)Cc1c(C)noc1C)N1CCCC1 (stereo not given) | 6.109%
24 | CCN(Cc1ccc2c(c1)OCCO2)C(=O)NCc1csc(C)n1 | -4.508%
25 | CN(C)Cc1nc(C(C)(C)NC(=O)c2cccc3ccccc23)no1 | -8.122%

Row | SMILES | Percent Effect
26 | Cc1ccc(S(=O)(=O)NC(=O)c2cc(S(C)(=O)=O)ccc2C)s1 | 12.42%
27 | Cc1ccc(F)c(CNc2ccn(CCC(N)=O)n2)c1 | -13.86%
28 | COC[C@H]1CNC(=O)[C@@H]2CCN(Cc3ccc(F)cc3)CC[C@H]12.O=C(O)C(F)(F)F | -11.52%
29 | c1cc(CN2CCC(n3cc(CN4CCCC4)nn3)CC2)cs1 | 0.307%
30 | CCN(CC)C(=O)CNC(=O)c1cnc(-c2ccccc2)nc1 | 0.8892%
31 | c1ccc(-c2nc(CN3CCCC3Cn3cccn3)no2)cc1 (stereo not given) | 97.29%
32 | CCn1cc(NC(=O)NC(CO)Cc2c[nH]c3ccccc23)cn1 (stereo not given) | -9.205%
33 | CC(C)Cc1noc(CN(C)C2CCS(=O)(=O)C2)n1 (stereo not given) | -20.93%
34 | Clc1snnc1CN1CCCC(Cn2cncn2)C1 (stereo not given) | 3.779%
35 | CCOC(=O)NC1CCCN(Cc2ccc(-n3cncn3)c(C)c2)C1 (stereo not given) | 8.303%
36 | Cc1nonc1CN(C)Cc1c[nH]nc1-c1ccc(F)cc1F | 1.804%
37 | COCCCN1CCCN(C(C)c2nc(C3CC3)no2)CC1 (stereo not given) | -0.2305%
38 | O=C(NCCNc1ncccn1)NCCc1c(F)cccc1F | 4.613%
39 | CC(=O)NC1CCCN(C(=O)CCc2cccnc2)C1 (stereo not given) | 16.44%
40 | CN1CC2(CCCN(CCOCc3ccccc3)C2)OC1=O (stereo not given) | 96.52%
41 | O=S(=O)(NCCC(O)c1cccs1)c1c(F)cccc1F (stereo not given) | 0.3394%
42 | CC(C)(O)c1cn(C2CCN(C(=O)CCc3ccncc3)CC2)nn1 | -4.68%
43 | COC(=O)CC1CCN(C(=O)c2ccccc2-n2nnnc2C)CC1 | 87.7%
44 | Cc1ncsc1CCN(C)Cc1ccc(CO)o1 | -28.69%
45 | CN(C)C1(CNc2ncc(Br)cn2)CCOCC1 | 25.75%
46 | Cc1nc(C)n(CC2CCCN(Cc3ccc(C(N)=O)cc3)C2)n1 (stereo not given) | -2.004%
47 | NC1CCc2c(ccc(=O)n2Cc2ccncc2)C1 (stereo not given) | -38.16%
48 | Cc1cc(NCc2cc3n(n2)CCCN(C(=O)N(C)C)C3)ncn1 | -7.228%
49 | CC(=O)Nc1ccc([C@@H](O)[C@H]2COCC(=O)N2CC(C)C)cc1 | -7.535%
50 | O=C(N1CCSCC1)C1(O)Cc2ccccc2C1 | 1.421%

Row | SMILES | Percent Effect
51 | CCC(=O)Nc1ccc2c(c1)C1(CCOCC1)CN2CCF.O=C(O)C(F)(F)F | 102.7%
52 | CC(C)Cc1cc(CNC(=O)C2CCCN(Cc3ccco3)C2)no1 (stereo not given) | -2.049%
53 | COc1ccc(OC)c([C@@H]2N[C@H](c3nccs3)Cc3ccsc32)c1 | 139.9%
54 | CCC(NC(=O)CS(=O)(=O)C1CCCC1)c1cc(F)ccc1F (stereo not given) | -16.07%
55 | O=C(CCN1CCc2cncnc2C1)N1CCc2sccc2C1 | -13.17%
56 | CO[C@H]1CC[C@H]2[C@H]1OCCN2C(=O)c1ccc(C)nc1 | 6.779%
57 | O=C(c1cccs1)N1CCC2(CC1)CCN(S(=O)(=O)C1CC1)CC2 | 97.11%
58 | Cc1nc(C2CCCN2Cc2cc(Cl)c3c(c2)OCO3)no1 (stereo not given) | -3.682%
59 | Cn1ccc(C(=O)N2CCc3[nH]nc(Nc4ccccc4)c3C2)n1 | 131.4%
60 | CCCc1cc(=O)n(CC(N)=O)c(-n2nc(C)cc2C)n1 | 12.11%
61 | O=C(Nc1cc(C(F)(F)F)ccc1Cl)c1ccc(N2CCCC2)nn1 | 13.93%
62 | CN(C)C(=O)c1c[nH]nc1-c1ccc(CNC(=O)c2cnccn2)cc1 | 109.4%
63 | CC(C)c1cccc(-n2cc(O)c(C(=O)O)n2)c1 | 39.26%
64 | COC(=O)c1ccoc1CN(C)CC(=O)NC1CC1 | 113.9%
65 | NCC1CCC2(CCN(C(=O)c3ccccn3)CC2)CO1.O=C(O)C(F)(F)F.O=C(O)C(F)(F)F (stereo not given) | 112.6%
66 | CCN(CC)Cc1cc(C(=O)N2CCCC(CC)(C(=O)O)C2)c(C)o1 (stereo not given) | 1.255%
67 | CCc1csc(CNc2nc3c(s2)c(C)nn3C)n1 | -26.31%
68 | OC1(CN2CCC(Cc3ccccc3)CC2)CCC1 | -17.41%
69 | O=C(NC1CCCC1)O[C@H]1COCCN(c2nc3ccccc3s2)C1 | 3.317%
70 | CCc1nc(C)cc(N2CCCC(C(=O)c3ccc(OC)cc3C)C2)n1 (stereo not given) | -51.86%
71 | COCCN1CCC(NC(=O)NCC2(c3ccccc3)CC2)C1 (stereo not given) | -5.464%
72 | CCOC(=O)c1cn(CC(O)c2ccccc2OC)nn1 (stereo not given) | -11.75%
73 | CN(CCC(=O)N1CCCC(Cc2cccnc2)C1)Cc1cccnc1 (stereo not given) | 128.2%
74 | CCc1nn(C)c(CC)c1CNC(=O)Nc1cccc([S+](C)[O-])c1 (stereo not given) | 3.217%
75 | CC1c2ncc(Cn3cccn3)n2CCN1Cc1cccnc1.O=C(O)C(F)(F)F.O=C(O)C(F)(F)F (stereo not given) | 97.64%

Row | SMILES | Percent Effect
76 | CCOCCNC(=O)C(CCSC)NC(=O)c1ccc2ccccc2n1 (stereo not given) | 5.309%
77 | CCOC(=O)CNc1nc(C(C)(C)C)nc2c1cnn2C | 2.145%
78 | Cc1cccc(CCC(=O)N2CCOCC2c2c(C)n[nH]c2C)c1 (stereo not given) | 9.952%
79 | O=C(NCC1(O)CCc2ccccc21)Nc1ccc2c(c1)OCO2 (stereo not given) | -4.749%
80 | Cc1ccc(Sc2ccc(N3CCC(C(=O)O)CC3)nn2)cc1 | 6.07%
81 | Cc1cc(C(N)=O)ccc1NC(=O)N1CCN(c2cccs2)CC1 | 1.471%
82 | Cc1noc(C)c1CNC(C(=O)N1CCOCC1)C(C)C (stereo not given) | 6.768%
83 | O=C(CCOc1ccc(Cl)cc1)NCCCn1cccn1 | 101.2%
84 | CCS(=O)(=O)N1CCC2(CC1)CCn1c(-c3cnn(C)c3)cnc12.O=C(O)C(F)(F)F | 2.009%
85 | CCCN1CC2(CCN(c3ccc(C(C)=O)cn3)CC2)CC1C(=O)O (stereo not given) | 10.16%
86 | Cc1noc(CCNS(=O)(=O)N2CCCC2c2ccco2)n1 (stereo not given) | -8.363%
87 | CCN(CC)[C@@H]1CN(Cc2nccn2C)[C@@H]2CCCO[C@H]12.O=C(O)C(F)(F)F.O=C(O)C(F)(F)F.O=C(O)C(F)(F)F | -9.914%
88 | CCc1nc(C)c([C@H]2CN(C)C[C@@H]2C(=O)NCCc2cnccn2)[nH]1 | -9.925%
89 | CN(C)C1CCN(C(=O)NCc2ccc(Cn3cncn3)cc2)CC1 | -7.697%
90 | O=C(c1ccccc1F)N1CC(c2nc(C3CC3)no2)C1 | 5.464%
91 | CCOc1cccnc1C(=O)N1CC=C(c2ccc(O)cc2)CC1 | -4.198%
92 | CCOCc1cncc2c1CCN(C(=O)c1cscn1)C2.O=C(O)C(F)(F)F | 95.41%
93 | CN(C)C(=O)c1cnn2c1OCCC2 | 85.82%
94 | O=C(NCc1cccs1)[C@H]1CC[C@@H]2[C@@H](CCN2Cc2ccoc2)O1.O=C(O)C(F)(F)F | 94.68%
95 | Cc1nc(CN2CCOC(c3nc(C(C)C)n[nH]3)C2)oc1C (stereo not given) | -6.661%
96 | Cc1nc(NCCc2noc(C3CCCO3)n2)c2sccc2n1 (stereo not given) | 194.7%
97 | Cc1cccnc1NC(=O)C1CCN(C(=O)C(C)C)CC1 | -2.993%
98 | Cc1oc(C(C)C)cc1C(=O)N1C[C@H]2CC[C@@H]1CN(S(=O)(=O)N(C)C)C2 | 1.683%
99 | CCS(=O)(=O)N1CCc2nnc(CN(C)C(C)C)n2CC1 | -16.92%
100 | O=C(NCc1csc(Br)c1)Nc1cn[nH]c1 | 91.45%

From ChEMBL document CHEMBL3988442, “University of Dundee, Small-Polar-MMV Screening Library” (2021)
